Myc binder – binders of human c-Myc. calls only. P01106. 17,000 tested, 1.5% active. small molecule microarray, His-c-Myc binding, anti-His fluorescence;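 active = spot fluorescence over background with P-value below 7% in all four replicate spots, showing protein binding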
STAT3 SMM – binds human STAT3 on microarray; Small molecule microarray, His-STAT3 binding, anti-His fluorescence; 17,000 tested, 0.2% active; calls only;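 active = compounds whose four printed spots each show fluorescence over background unusually high for their array block, chance value under 7%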
NFkB SMM – binds human NF-kappa-B p105 on microarray | Small molecule microarray, anti-His fluorescence binding | calls only | 17,000 tested, 1.3% active;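 active = spot fluorescence over background significantly raised, with a chance value under 7% in all four replicate spots of the compound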;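 note: probe protein is his-tagged human p50 processed subunit at 1 µg/ml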
Target sequence (P19838 1-433 limits assumed): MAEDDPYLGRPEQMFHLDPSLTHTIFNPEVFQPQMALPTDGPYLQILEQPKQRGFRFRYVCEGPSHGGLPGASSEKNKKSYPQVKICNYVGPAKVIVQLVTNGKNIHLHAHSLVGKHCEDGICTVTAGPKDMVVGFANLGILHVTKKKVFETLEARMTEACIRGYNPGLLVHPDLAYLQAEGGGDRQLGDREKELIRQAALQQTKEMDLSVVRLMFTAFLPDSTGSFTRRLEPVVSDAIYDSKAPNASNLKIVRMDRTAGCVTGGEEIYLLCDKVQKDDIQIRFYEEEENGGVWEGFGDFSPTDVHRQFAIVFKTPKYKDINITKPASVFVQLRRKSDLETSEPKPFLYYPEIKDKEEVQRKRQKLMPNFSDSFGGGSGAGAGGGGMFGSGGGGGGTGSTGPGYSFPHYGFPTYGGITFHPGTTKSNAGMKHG
mut p53 react – restores mutant p53 pathway signaling in SW480 cells | activation, % at 9.98 µM | 28,000 tested, 1.5% active | SW480 PUMA-promoter luciferase, p53 mutant reactivation; in the data active = activation above about 52%; inconclusive = no clear call, values can overlap the other calls
p53 mut binder – binders of human mutant p53 | small molecule microarray binding, anti-GST fluorescence | 17,000 tested, 0.4% active | AID 624136 | calls only;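 active = compounds whose four printed spots each glow above background more than chance allows, each with a p-value under 7%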
Each line names hits and unclear results; the compound was inactive in the other large screens. The list is not random: actives were taken first. Their share in the collection is about 2.6%.

Cn1cc(CNC(=O)c2cc(-c3ccc(Br)cc3)nc3ccccc23)cn1	none
COc1ccc(-c2cc(C(F)(F)F)nc(SCC(=O)Nc3cc(F)ccc3C)n2)cc1OC	none (no result: Myc binder, STAT3 SMM, NFkB SMM, p53 mut binder)
O=C(COc1cc(Cl)c(Cl)cc1Cl)NCc1ccco1	mut p53 react 56
Cc1ccccc1OCC(=O)Nc1cccc(-c2nc3ccccc3s2)c1	mut p53 react 79
Nc1nc(CSc2ccccn2)nc(Nc2ccccc2)n1	mut p53 react 88.9 (no result: Myc binder, STAT3 SMM, NFkB SMM, p53 mut binder)
Cc1cc2nc(Sc3c([N+](=O)[O-])nc(C)n3Cc3ccccc3)[nH]c2cc1C	mut p53 react 76.5 (no result: Myc binder, STAT3 SMM, NFkB SMM, p53 mut binder)
Cc1csc2c(SCC(O)C(F)(F)F)ncnc12 (stereo not drawn)	mut p53 react 56.4 (no result: Myc binder, STAT3 SMM, NFkB SMM, p53 mut binder)
CCC(=O)Nc1ccc(Cl)c(NC(=O)COc2ccc(Br)cc2)c1	none (no result: Myc binder, STAT3 SMM, NFkB SMM, p53 mut binder)
CC(C)=CCc1c(O)c(CC=C(C)C)c2c(c1O)C(=O)CC(c1ccccc1)O2 (stereo not drawn)	Myc binder active
C[C@@H]1CCCCO[C@H](CN(C)C(=O)Nc2ccc(C(F)(F)F)cc2)[C@H](C)CN([C@@H](C)CO)C(=O)c2cc(NS(C)(=O)=O)ccc2O1	STAT3 SMM active
Cc1ccc(N(C(C)C(=O)Nc2c(C)cc(C)cc2C)S(C)(=O)=O)cc1 (stereo not drawn)	none (no result: Myc binder, STAT3 SMM, NFkB SMM, p53 mut binder)
Cc1cc(OCC(=O)Nc2ccccc2CO)cc(C)c1Br	none (no result: Myc binder, STAT3 SMM, NFkB SMM, p53 mut binder)
Clc1ccc(CSc2nnc(-c3ccco3)n2Cc2ccco2)c(Cl)c1	p53 mut binder active
COC1CC(OC2CCC3(C)C(CCC4(O)C3CC(OC(=O)c3ccccc3)C3(C)C(O)(C(C)=O)CCC43O)C2)OC(C)C1OC1CC(OC)C(OC2OC(C)C(OC3OC(CO)C(O)C(O)C3O)C(OC)C2O)C(C)O1 (stereo not drawn)	Myc binder active, NFkB SMM active
C[C@H]1CCCCO[C@@H](CN(C)C(=O)Nc2ccccc2)[C@@H](C)CN([C@@H](C)CO)C(=O)c2cc(NC(=O)C3CCCCC3)ccc2O1	Myc binder active
CCc1ccccc1NC(=O)CCC(=O)O	none (no result: Myc binder, STAT3 SMM, NFkB SMM, p53 mut binder)
O=C(CSc1n[nH]c(-c2ccc(Cl)cc2)n1)Nc1ccccc1Cl	none (no result: Myc binder, STAT3 SMM, NFkB SMM, p53 mut binder)
C[C@H](CO)N1C[C@H](C)[C@H](CN(C)C(=O)Cc2ccccc2)OCCCC[C@H](C)Oc2ccc(NC(=O)Nc3ccc(F)cc3)cc2C1=O	none
O=C(CSc1ncnc2sc3c(c12)CCC3)Nc1cccc(-c2nc3ccccc3s2)c1	mut p53 react 80 (no result: Myc binder, STAT3 SMM, NFkB SMM, p53 mut binder)
CC(C)=CCc1c(O)cc(O)c2c1OC(c1ccccc1)CC2=O (stereo not drawn)	none
Cc1ccc(NC(=O)CSc2nnc(-c3ccc(Br)cc3)o2)cc1Cl	none (no result: Myc binder, STAT3 SMM, NFkB SMM, p53 mut binder)
CC(=O)Nc1ccccc1NC(=O)COc1ccc(Cl)c(C)c1	none
O=C(COc1cc(Cl)c(Cl)cc1Cl)Nc1cccnc1	mut p53 react 116.8 (no result: Myc binder, STAT3 SMM, NFkB SMM, p53 mut binder)
C[C@@H]1CCCCO[C@H](CN(C)C(=O)Cc2ccccc2)[C@H](C)CN([C@@H](C)CO)C(=O)c2cc(NC(=O)Nc3ccc(F)cc3)ccc2O1	STAT3 SMM active
C[C@@H]1CCCCO[C@@H](CN(C)C(=O)Nc2ccc(C(F)(F)F)cc2)[C@H](C)CN([C@H](C)CO)C(=O)c2cc(NS(C)(=O)=O)ccc2O1	none
C[C@@H]1CCCCO[C@H](CN(C)C(=O)Nc2ccccc2)[C@@H](C)CN([C@H](C)CO)C(=O)c2cc(NC(=O)C3CCCCC3)ccc2O1	none
CCN(Cc1ccccc1)C(=O)CSC1=Nc2ccccc2C2=NC(c3ccccc3)C(=O)N12 (stereo not drawn)	none (no result: Myc binder, STAT3 SMM, NFkB SMM, p53 mut binder)
COc1cc2c(cc1NC(=O)CSc1nnc(N)s1)oc1ccccc12	mut p53 react 117
Cc1ccccc1OCC(=O)NC(=S)Nc1ccccc1-c1nc2ccccc2s1	none (no result: Myc binder, STAT3 SMM, NFkB SMM, p53 mut binder)
COc1ccc(NC(=O)CCCC(=O)O)cc1	none (no result: Myc binder, STAT3 SMM, NFkB SMM, p53 mut binder)
CC1(C)CC(=O)c2c(O)cc(OCC(=O)c3ccc(Cl)c(Cl)c3)cc2O1	none (no result: Myc binder, STAT3 SMM, NFkB SMM, p53 mut binder)
C[C@H]1CCCCO[C@H](CN(C)Cc2ccncc2)[C@@H](C)CN([C@@H](C)CO)C(=O)c2cc(NC(=O)Nc3ccccc3)ccc2O1	none
Cc1ccc(NC(=O)CSc2nnc(-c3ccc(Cl)cc3Cl)n2-c2ccccc2)cc1	none
CCOC(=O)C(C)Sc1nc2ccc(I)cc2c(=O)n1-c1ccccc1OC (stereo not drawn)	none
Cc1c(NC(=O)COc2ccc(Br)cc2)cccc1-c1nc2ncccc2o1	mut p53 react 54.2
CCc1ccc2oc(-c3cc(NC(=O)COc4ccc(OC)cc4)ccc3Cl)nc2c1	none (no result: Myc binder, STAT3 SMM, NFkB SMM, p53 mut binder)
COc1ccc(Cl)cc1NC(=O)COc1ccccc1OC	mut p53 react 99.4
Cc1nc([N+](=O)[O-])c(Sc2nc3ccccc3[nH]2)n1Cc1ccccc1	mut p53 react 65.6
CCc1ccc(OCC(=O)Nc2ccc(-c3nc4ccccc4s3)c(O)c2)cc1	mut p53 react 122.8 (no result: Myc binder, STAT3 SMM, NFkB SMM, p53 mut binder)
Cc1ccc(C)c(NC(=O)CN(c2cccc(F)c2)S(C)(=O)=O)c1	mut p53 react 64 (no result: Myc binder, STAT3 SMM, NFkB SMM, p53 mut binder)
Cc1ccc(NC(=O)CCC(=O)c2ccc(Oc3ccccc3)cc2)cc1	none (no result: Myc binder, STAT3 SMM, NFkB SMM, p53 mut binder)
C[C@@H]1CN([C@@H](C)CO)C(=O)c2cc(NC(=O)Nc3ccccc3)ccc2O[C@@H](C)CCCCO[C@H]1CN(C)Cc1ccncc1	Myc binder active
CC1(C)CC(=O)c2c(O)cc(OCC(=O)c3ccccc3)cc2O1	mut p53 react 62.3
O=C(O)CCN1C(=O)c2cccc3c([N+](=O)[O-])ccc(c23)C1=O	Myc binder active
C/C=C(\C)C(=O)OC(C)(C)C1Cc2cc3ccc(=O)oc3cc2O1 (stereo not drawn)	p53 mut binder active
O=C(COc1ccc([N+](=O)[O-])cc1)Nc1ccccc1N1CCN(C(=O)c2ccc(Cl)cc2)CC1	none
Cc1occc1-c1nnc2sc(-c3ccc(-c4ccccc4[N+](=O)[O-])o3)nn12	mut p53 react inconclusive, p53 mut binder active
O=C(COc1ccc(Cl)cc1Br)NCc1ccccn1	mut p53 react 76 (no result: Myc binder, STAT3 SMM, NFkB SMM, p53 mut binder)

Screening data as filed in PubChem.
